Where two headings read alike, the source gives them in different places. The campaign covered roughly 13,000 compounds. About 3,200 (25%) showed an effect of 50% or more. Some of the results follow.
System: P. falciparum stage V gametocytes
Parameters: BacTiter-Glo ATP luminescence viability of purified stage V gametocytes in 384-well plates, per cent inhibition versus DMSO
Conditions: 48 h, 5 µM, inhibitor

Structure (SMILES) | % Inhibition [%] | % Inhibition (% Inhibition) [%]
CN(c1ncc(-c2cccc(CNCc3ccccc3O)c2)cn1)C1CCCCC1 [TCMDC-133137] | -20.17 | 
Cc1ccccc1OCC(=O)Nc1ccc(-c2nc3cc4ccccc4cc3[nH]2)cc1 [TCMDC-125670] | 10.69 | 
CCCc1ccc(NC(=O)c2ccc(CN3CCCN(CC4CCCCC4)CC3)cc2)cc1 [TCMDC-136420] | -21.41 | 
CCCCCOc1ccc(N2C(N)=NC(N)=NC2(C)C)cc1 [TCMDC-137711] | 13.1 | 
COc1ccc2nc3cc(Cl)ccc3c(N)c2c1.Cl [TCMDC-125835] | 124.4 | 
COc1ccc2c(c1)nc(CN=C(N)N)n2Cc1ccc(Cl)cc1 [TCMDC-142042] | 28.73 | 
O=c1c2ccccc2[nH]c2nc3ccccc3c(Nc3ccccc3)c12 [TCMDC-141996] | 28.3 | 
CC(=O)Nc1nnc(SCc2c(C)cc(C(C)(C)C)cc2C)s1 [TCMDC-125446] | 0.04812 | 
CC(=O)Nc1ccc(CN2CCC(N(C)c3cc(NC(=O)c4ccc(F)cc4)ccn3)CC2)cc1 [TCMDC-134983] | -11.33 | 
CC1(CCN2CCC(c3c[nH]c4cnccc34)CC2)CCCc2c(Br)cccc2C1=O (stereo not drawn) [TCMDC-141171] | 95.16 | 
COc1c(C2CCN(CCN3CCC(CNC(=O)c4ccc(-c5ccc(C#N)cc5)cc4)CC3)CC2)ccc2c1CCCC2 [TCMDC-138859] | 105.9 | 
COC(=O)c1ccc(CC(C)NCC(O)c2cccc(Br)c2)cc1 (stereo not drawn) [TCMDC-131437] | 10.23 | 
O=C(CCCCCNC(=O)c1ccc(O)c(-c2ccc(Cl)c(Cl)c2)c1)NCc1cccc(C(F)(F)F)c1 [TCMDC-140831] | 18.4 | 
CC(C)(CNC(=O)C1CCN(CCOc2ccc(F)c(F)c2)CC1)c1nc(-c2ccc(Cl)c(O)c2)c(-c2ccncc2)[nH]1 [TCMDC-141136] | -40.38 | 
COc1ccc2nccc(N(C)CC3(O)CCN(CCc4ccc5c(c4)OCCO5)CC3)c2n1 [TCMDC-141473] | 35.78 | 
COCCOC(=O)C(=O)c1c(-c2ccccc2)c(-c2ccc(OC)c(OC)c2)c2c3cc(OC)c(OC)cc3ccn12 [TCMDC-125087] | 52.27 | 
CCOc1cc(C(=O)Nc2ccc3nc(N4CCN(C)CC4)cc(C)c3c2)cc(OCC)c1OCC [TCMDC-123589] | -11.34 | 
NC(=O)c1cccc(CNCc2ccc(-c3cccc(-c4nc5ccccc5[nH]4)c3)cc2)c1.O=C(O)C(F)(F)F [TCMDC-132570] | 70.11 | 
CN(CCN1CCC(c2c[nH]c3ccccc23)CC1)c1ccc(-c2nc3cc(Cl)c(Cl)cc3[nH]2)cc1 [TCMDC-139373] | 50.88 | 
Cc1cc(N[C@@H](CC(C)C)C(=O)NCc2cccs2)nc(NCCc2ccc(F)cc2)n1 [TCMDC-134794] | 46.14 | 
O=C(Nc1ccccc1-c1nc2ccccc2s1)C(Cl)(Cl)Cl [TCMDC-123676] | 7.005 | 
Cn1nc(-c2ccc(NC(=O)Nc3cc(C(F)(F)F)ccc3F)cc2)c2cnc(NCCCCN3CCCC3)nc21 [TCMDC-141585] | 81.15 | 
CC(C)C[C@@H](C(=O)N[C@@H](CCCCNC(=O)OCc1ccccc1)C(=O)Nc1nccs1)[C@H](C)N(O)C=O [TCMDC-137184] | -15.37 | 
CN(C)CCOc1cc(NC(=O)Nc2cccc3c(-c4ccncc4)cccc23)ccc1I [TCMDC-139143] | 27.84 | 

Structure (SMILES) | % Inhibition [%] | % Inhibition (% Inhibition) [%]
O=C1O[C@H](c2ccccc2)[C@H](c2ccccc2)N(C(=O)OCc2ccccc2)[C@H]1Cc1ccccc1C1CCCC1 [TCMDC-137303] | 5.453 | 
COc1ccc2c(=O)ccn(CCN3CCC(NCc4ccc5c(n4)NC(=O)CS5)CC3)c2c1 [TCMDC-141809] | -63.52 | 
O=C(N[C@@H](CC1CCCCC1)C(=O)NC1CCCCC1)c1ccc(O)c(-c2cccc(C(F)(F)F)c2)c1 [TCMDC-140810] | 6.892 | 
COc1ccc(NC(=O)Nc2cccc(-c3cccc(-c4nc5c(C)cccc5[nH]4)c3)c2)cc1 [TCMDC-133247] | -12.94 | 
O=C(Nc1ccc2ccccc2n1)c1ccccc1-c1ccccc1 [TCMDC-125339] | -5.994 | 
CCC(C)NC(=O)CN1CN(c2ccccc2)C2(CCN(C(=O)c3ccc(-c4ccccc4)cc3)CC2)C1=O (centres unmarked) [TCMDC-125175] | -41.83 | 
O=C(Nc1ccc(N2CCCN(Cc3cccc(F)c3)CC2)cc1)c1ccccc1 [TCMDC-135014] | -40.3 | 
Cc1cccc(C(=O)Nc2ccnc(N3CCCN(Cc4cccc(O)c4)CC3)c2)c1 [TCMDC-134959] | -37.26 | 
COc1ccc(CN(C)CCOc2ccc(NC(=O)c3cccc4c(=O)cc(-c5ccccc5)[nH]c34)cc2)cc1OC [TCMDC-131849] | 25.38 | 
Oc1c(C(Nc2nc3ccccc3s2)c2ccc(OC(F)F)cc2)ccc2cccnc12 (stereo not drawn) [TCMDC-124379] | 115.4 | 
c1ccc(Oc2ccc(Nc3ccnc4cc(-c5cccc(CN6CCOCC6)c5)ccc34)cc2)cc1 [TCMDC-138475] | -43.1 | 
C=CCn1c(=N)c(C(=O)NC2CCCCC2)cc2c(=O)n3cccc(C)c3nc21 [TCMDC-125083] | 96.68 | 
CCCc1cc(OC)c(CC2c3cc(O)c(Cl)cc3CCN2C)cc1OC (centres unmarked) [TCMDC-137166] | 27.65 | 
CC(=O)Nc1ccc(C(=O)Nc2cccc(-c3csc(-c4nc5ccccc5[nH]4)c3)c2)cn1 [TCMDC-132405] | 77.44 | 
N#Cc1cccc(NC(=O)C2=C(CCc3ccc4c(c3)OCO4)NC(=O)NC2c2cccc(C#N)c2)c1 (centres unmarked) [TCMDC-136054] | 65.54 | 
O=C(NC1CCN(CCN2CCC(c3ccccc3C(F)(F)F)CC2)CC1)c1ccc(-c2ccc(Cl)cc2)cc1 [TCMDC-138809] | -39.81 | 
COc1ccc(-c2ccccc2)cc1NC(=S)NC1CCC(CN2CCC(c3c[nH]c4ccccc34)CC2)CC1 (centres unmarked) [TCMDC-140182] |  | 85.27
COc1ccc2ccc(OC)c(CNCCCCCCNCc3c(OC)ccc4ccc(OC)cc34)c2c1 [TCMDC-137796] | 140.1 | 
COc1ccc(NC(=O)Nc2cccc(-c3ccc(-c4nc5ccc(C(F)(F)F)cc5[nH]4)cc3)c2)cc1 [TCMDC-133244] | -27.48 | 
O=C(NCCCN1CCN(c2cccc(Cl)c2)CC1)c1ccc(-c2nc3cc(Cl)c(Cl)cc3[nH]2)cc1 [TCMDC-140077] | 1.638 | 
O=C(Nc1nc2ccc(Cl)cc2s1)c1csnn1 [TCMDC-125073] | -15.98 | 
CCN(CC)CCNc1ccnc2[nH]c3ccc([N+](=O)[O-])cc3c12 [TCMDC-131978] | 4.282 | 
O=C(Nc1ccccc1Br)c1cn(-c2ccccc2)nc1-c1cccc([N+](=O)[O-])c1 [TCMDC-124624] | 18.14 | 
CC(NC(C)c1cccc(Cl)c1)C(=O)Nc1cc(C(F)(F)F)ccc1N1CCOCC1 (stereo not drawn) [TCMDC-125061] | -33.15 | 

Structure (SMILES) | % Inhibition [%] | % Inhibition (% Inhibition) [%]
O=C(Cc1cccc(Cl)c1)Nc1cccc(-c2c[nH]c3nc(Nc4cccc(OCc5ccccc5)c4)ncc23)c1 [TCMDC-134680] | -43.48 | 
Cn1ccc2c3c(N)nc(N)nc3ccc21 [TCMDC-139863] | 5.526 | 
COc1ccc(-c2ccccc2)cc1NC(=S)NC1CCC(CN2CCC(c3c[nH]c4ccccc34)CC2)CC1 (centres unmarked) [TCMDC-140200] |  | 105.5
CCOC(=O)c1ccc(NC(=O)N[C@@H](Cc2ccc(O)cc2)C(=O)NC2CCN(Cc3ccc4c(c3)OCO4)CC2)cc1 [TCMDC-135257] | -19.76 | 
COc1ccc2nccc([C@@H](O)CN3CCC(NC(=O)C(c4ccccc4C)N4CCC(Cc5ccccc5)CC4)CC3)c2c1 (stereo partly drawn) [TCMDC-141102] | 2.818 | 
O=c1[nH]ccc2nc(N[C@@H]3CCNC3)nc(Nc3cc(Cl)cc(Cl)c3)c12 [TCMDC-135052] | 102.4 | 
COc1ccc(S(=O)(=O)N2CCOCC2)cc1NC(=O)c1cc2ccccc2o1 [TCMDC-124328] | -2.829 | 
O=S(=O)(c1c(Cl)cccc1Cl)N1CCCCC(c2ccc(C(F)(F)F)cc2)=N1 [TCMDC-134537] | 50.16 | 
CCCc1cc(Cc2cnc(N)nc2N)cc(OC)c1OC [TCMDC-137647] | 0.312 | 
CC(C)CC(NC(=O)c1ccc(F)cc1)C(=O)N[C@H](/C=N/N1CCNC1=O)CC(C)C (some centres unmarked) [TCMDC-136214] | 16.28 | 
CC(C)Sc1nncc(-c2cnnc(SC(C)C)n2)n1 [TCMDC-123740] | 3.174 | 
FC(F)(F)c1cccc(CNCC2CCN(CC3CCCCC3)CC2)c1 [TCMDC-141677] | -8.545 | 
Cc1cccc2[nH]c(-c3cccc(-c4ccc(NC(=O)NCc5cccc(F)c5)cc4)c3)nc12 [TCMDC-133289] | 46.25 | 
FC(F)(F)c1cccc(CCNc2nccc(NCc3ccc(Cl)cc3Cl)n2)c1 [TCMDC-135111] | 42.21 | 
CCOc1ccc(-c2n[nH]c(C(F)(F)F)c2-c2ccccc2OC)c(O)c1 [TCMDC-124564] | -16.08 | 
O=C(Nc1ccc(OC2CCN(Cc3ccccc3)C2)c(Cl)c1)c1cccs1 (centres unmarked) [TCMDC-133970] | 30.53 | 
Cc1ccc(Nc2nc3cc(N(C)c4ccnc(Nc5cccc(CCS(C)(=O)=O)c5)n4)ccc3n2C)cc1 [TCMDC-138853] | -59.51 | 
CCN(CC)CCNc1nc(C=Cc2ccc(Cl)cc2)nc2cc3ccccc3cc12 [TCMDC-125777] | 86.86 | 
COc1cc2nc(Nc3ccc(C)cc3)nc(Nc3ccc(C)cc3)c2cc1OC.Cl [TCMDC-138540] | 91.22 | 
COc1ccc(-c2cccc(NC(=O)c3ccc(C#N)cc3)c2)cc1CN(C)CCN(C)C [TCMDC-133341] | 14.59 | 
Cc1ccc(NC(=O)NC2CCN(c3ccnc4ccccc34)CC2)cc1 [TCMDC-133588] | 13.19 | 
COc1cc(CNc2ncc(-c3ccsc3)c(-c3nccs3)n2)cc(OC)c1 [TCMDC-124844] | 31.51 | 
O=C(NCCCCN1CCC2c3cccc(O)c3CCC21)c1ccc(-c2ccccc2)cc1 (stereo not drawn) [TCMDC-139086] | 3.232 | 

Source: publication PMC4552634, “A New Set of Chemical Starting Points with Plasmodium falciparum Transmission-Blocking Potential for Antimalarial Drug Discovery” (PLoS ONE, 2015)
